This is a sample that favours compounds with a hit; in the whole collection about 3.5% have one here.
Rv3671c inh – inhibits the M. tuberculosis serine protease Rv3671c | P9WHR9 | inhibition, % at 5.96 µM | 320,000 tested, 0.048% active | AID 2606; in the data active = inhibition above about 38%;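 also: extracellular domain of Rv3671c used as enzyme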
GDH-TPI counter-1 – inhibits GDH-TPI coupling enzymes, artifact for Mtb FBA screen; GDH-TPI coupled enzyme counterscreen, NADH absorbance; inhibition, % at 4.8 µM; 360,000 tested, 1.2% active; in the data active = inhibition above about 30%
Mtb FBA inh – inhibits M. tuberculosis FBA enzyme; 360,000 tested, 2.3% active; P9WQA3; purified M. tuberculosis FBA, fluorescence read-out; inhibition, % at 1 µM
Mtb UGM inh – blocks M. tuberculosis UGM enzyme; 320,000 tested, 0.06% active; inhibition, % at 10 µM; P9WIQ1; purified UGM, fluorescence polarization probe displacement; in the data active = inhibition above about 10%, passing the limit was not always enough; inconclusive = no clear call, values can overlap the other calls
Target sequence (P9WIQ1 whole entry, looked up): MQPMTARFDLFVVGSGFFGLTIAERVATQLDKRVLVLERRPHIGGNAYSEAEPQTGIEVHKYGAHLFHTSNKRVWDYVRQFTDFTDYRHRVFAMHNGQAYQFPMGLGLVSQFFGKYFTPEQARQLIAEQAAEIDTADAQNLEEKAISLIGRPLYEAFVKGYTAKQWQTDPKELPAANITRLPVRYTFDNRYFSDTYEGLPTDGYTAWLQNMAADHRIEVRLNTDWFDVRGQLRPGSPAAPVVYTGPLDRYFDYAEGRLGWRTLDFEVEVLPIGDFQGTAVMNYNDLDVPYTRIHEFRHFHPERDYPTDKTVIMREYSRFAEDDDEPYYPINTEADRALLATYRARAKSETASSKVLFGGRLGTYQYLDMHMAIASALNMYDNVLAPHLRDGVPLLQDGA
Mtb betalactam – beta-lactam sensitization of Mtb H37Rv. 330,000 tested, 0.27% active. M. tuberculosis H37Rv growth with meropenem, percent inhibition. inhibition, % at 25 µM; call rule not given here;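 also: growth measured after seven days incubation then overnight dye step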
Mtb FBA confirm – confirmation of M. tuberculosis fructose-bisphosphate aldolase inhibitors; AID 651616; 5,600 tested, 78% active; inhibition, % at 1 µM; purified M. tuberculosis FBA, fluorescence read-out; shares compounds with Mtb FBA inh
GDH-TPI counter-2 – inhibits GDH-TPI coupling enzymes, flagging Mtb FBA hits; inhibition, % at 1 µM; 5,600 tested, 81% active; GDH-TPI coupled enzyme counterscreen, fluorescence; shares compounds with Mtb FBA inh; AID 652141; in the data active = inhibition above about 10%
A number is an active result; 0 = inactive; ? = inconclusive; - = no result shown; + = active, no number. Rule as the data show it, unless noted: active = inhibition above about 27%; inactive = the rest.

SMILES | Rv3671c inh | GDH-TPI counter-1 | Mtb FBA inh | Mtb UGM inh | Mtb betalactam | Mtb FBA confirm | GDH-TPI counter-2
Cc1noc(C)c1S(=O)(=O)N1CCCC(C(=O)NC2CCCCC2)C1 (stereo not given) | 0 | 0 | 0 | 0 | 0 | - | -
Cc1ccc(NC(=O)Cn2c(=O)ccn(Cc3ccccc3)c2=O)cc1S(=O)(=O)N1CCOCC1 | - | 0 | 0 | - | - | - | -
CN(C)c1nc(-c2cccs2)cc(C(F)(F)F)c1C#N | 0 | 0 | 34.5 | 0 | 0 | 0 | 0
Cc1ccc(-c2ccc(/C=N/NC(=O)Cc3nnc(N)s3)o2)cc1Cl | 0 | 0 | 0 | 0 | 0 | - | -
O=C(NCc1cccnc1)c1ccccc1Br | 0 | 0 | 0 | 0 | 0 | - | -
COc1ccccc1N1C(=O)c2ccccc2NC1c1ccncc1 (stereo not given) | 0 | 0 | 0 | 0 | 0 | - | -
CCCn1nc2cc(C(=O)NCCc3cccs3)ccc2c1OCC | 0 | 0 | 55 | 0 | 0 | 0 | 0
Cn1c(SCC(=O)Nc2nncs2)nnc1C1CC1 | 0 | 0 | 0 | 0 | 0 | - | -
Cc1ccc(C)c(NC(=O)CSc2nc3nc(-c4cccs4)cc(C(F)(F)F)c3c(=O)[nH]2)c1 | 0 | 0 | 44.0 | 0 | 0 | 85.7 | 81.8
CCCOc1ccc(-c2cn3ccccc3n2)cc1[N+](=O)[O-] | 0 | 0 | 0 | 0 | 0 | - | -
CC(=O)N1N=C(c2ccncc2)OC12CCCCC2 | 0 | 0 | 89 | 0 | 0 | 49 | 40
COc1ccc2c(c1)c(C(=O)N/N=C/c1ccc(OC)c(OC)c1)c(C)n2C | 0 | 0 | 0 | - | 0 | - | -
CCOCCCNC(=S)NCCCNc1nc2ccc(C)cc2cc1C#N | 0 | - | - | 0 | 0 | - | -
CC(C(=O)N1CCc2ccccc21)N1CCN(Cc2ccc(Cl)cc2)CC1 (stereo not given) | 0 | 0 | 0 | 0 | 0 | - | -
COc1ccc(CCN2C(=O)c3ccccc3NC2c2cc(Cl)c(O)c(OC)c2)cc1 (stereo not given) | 0 | 0 | 0 | 0 | 0 | - | -
COc1cc(CNC(=O)c2cc(-c3ccc(OC)cc3C)n[nH]2)cc(OC)c1 | - | 0 | 0 | - | - | - | -
COc1ccc2cc(CCNC(=O)c3ccc(S(=O)(=O)N4CCOCC4)cc3)c(=O)[nH]c2c1 | 0 | 0 | 79 | 0 | 0 | 105 | 85
Cc1nn(C)c(C)c1CNC(=O)Nc1cccc(Cl)c1C | 0 | 0 | 0 | 0 | 0 | - | -
CCOc1ccc2oc(-c3ccccc3)c(C(N)=O)c2c1 | 0 | 0 | 68.9 | 0 | 0 | + | 198.7
Cc1ccc(NC(=O)CN(C)C(=O)C(C)OC(=O)c2ccccc2NCCO)cc1 (stereo not given) | 0 | 0 | 92 | 0 | 0 | 98 | 73
CCN(Cc1ccccc1)c1ccc(/C=N/N2CCOCC2)cc1 | 0 | 0 | 0 | 0 | 0 | - | -
Cn1nc(C(F)(F)F)c(-c2ccc(Br)cc2)c1NC(=O)c1nccnc1C(=O)O | 0 | 0 | 0 | 0 | 0 | - | -
CS(=O)(=O)Nc1ccccc1C(=O)O | 0 | 0 | 27.7 | 0 | 0 | 116.5 | 104.4
COCCNC(=O)CSc1nc2cc(OC)c(OC)cc2c(=O)n1CCC1=CCCCC1 | - | 0 | 0 | - | - | - | -
CC(C(=O)NC(C)(C)C)N1C(=O)c2cccc3cccc(c23)C1=O (stereo not given) | 0 | 0 | 27 | 0 | 0 | 0 | 0
SMILES | Rv3671c inh | GDH-TPI counter-1 | Mtb FBA inh | Mtb UGM inh | Mtb betalactam | Mtb FBA confirm | GDH-TPI counter-2
Cc1c(C)c2ccc(OCC(=O)NC3CCN(Cc4ccccc4)CC3)c(C)c2oc1=O | 0 | 0 | 38 | 0 | 0 | 60 | 48
Cc1ccc(-c2cc(-c3ccccc3)cc(-c3ccccc3)[n+]2-c2ccccc2C(=O)O)cc1 | 0 | 0 | 54.0 | 0 | 0 | 0 | 0
O=C(NC1CCCC1)c1cccc(S(=O)(=O)N2CCOCC2)c1 | 0 | 0 | 0 | 0 | 0 | - | -
OCCOCCNc1ncnc2sc(-c3ccccc3)cc12 | 0 | 0 | 32.1 | 0 | 0 | 0 | 14.8
COc1ccccc1C(C#N)c1cccc(Cl)n1 (stereo not given) | 0 | 0 | 0 | 0 | 0 | - | -
CCOc1ccc(-n2c(C)nc3cc(C(=O)NCC4CCCO4)ccc32)cc1 (stereo not given) | 0 | 0 | 0 | 0 | 0 | - | -
COc1ccc(C2CC(c3ccccc3)=NN2c2ccc(N)cc2)cc1 (stereo not given) | 0 | 0 | 0 | 0 | 0 | - | -
CC1(C)CC(=O)c2cc(OCC(=O)N3CCOCC3)ccc2O1 | 0 | 0 | 48 | 0 | 0 | + | +
COc1cc2[nH]c(C(=O)N3CCN(c4ccccc4F)CC3)cc2c(OC)c1OC | 0 | 0 | 44 | 0 | 0 | + | +
CCCn1nc2cc(C(=O)NCc3ccc4c(c3)OCO4)ccc2c1OCC | 0 | 0 | 61.9 | 0 | 0 | 186.1 | 167.1
Cc1c(Cl)cccc1NC(=O)C1CC(=O)N(C2CCCC2)C1 (stereo not given) | - | 0 | 0 | - | - | - | -
CC(=O)N1N=C(c2ccncc2)OC12CCCCCC2 | 0 | 0 | 77 | 0 | 0 | + | +

Assay outcomes deposited in PubChem BioAssay by several laboratories.
